Among the data in PubChem BioAssay (NCATS) are activity, negative = inhibition values, retold here.

Records with an inconclusive call do not appear. Values without a mark were called inactive. Calls come from the whole dose curve; as a rule, active = well fitted curve in either direction with a large enough effect (not every such curve was filed as active); inconclusive = small, poorly fitted or top-dose-only effect, or another doubt; inactive = flat fitted curve, though single readings scatter.
% is set by controls: 0 for no effect and ±100 for the full control effect.

This assay can be described thus: Stat Signaling Pathway (AID 446).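 Note: SIE-controlled beta-lactamase reporter measured as 460/530 nm FRET emission ratio.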 The settings on record: ME-180 (cervical carcinoma) SIE beta-lactamase reporter, IL-6 stimulated, 5 h; at 17.2 µM (top of the series) unless noted. A digest of the protocol: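 Overnight-plated ME-180 cells bearing a STAT Inducible Element beta-lactamase reporter; 5 h co-exposure to compound and 40 pM IL-6; values normalized to 300 pM IL-6 and 125 nM JAK inhibitor controls.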
As for `O=S(=O)(O)c1nc2ccccc2n1Cc1ccc(Cl)cc1Cl`, the activity, negative = inhibition was -9%. For the compound `COc1ccccc1C(=O)N1CCCC1(C#N)c1ccccc1` (stereo not given), the activity, negative = inhibition was -2.09%.

In the case of `Cc1ccc(C2/C(=C(/O)c3cnn(-c4ccccc4)c3C)C(=O)C(=O)N2CCN2CCOCC2)o1` (stereo not given), the activity, negative = inhibition was -14.9%. `COc1ccc(C(=O)N2CCCC(c3ccccc3)C2)cc1` (stereo not given): the activity, negative = inhibition was 2.57%. Turning to `CC(C)OC(=O)[C@H]1[C@H](c2ccc(Cl)cc2)[C@@](C#N)(C(N)=O)[C@@H]2C=CC(C(N)=O)=CN21`, the activity, negative = inhibition was -11.5%. With `CCN(CC)CCCC1(CN)OCCc2ccccc21` (stereo not given), the activity, negative = inhibition was 8.19%. Next, `N=c1ncn(CC(O)CN2CCOCC2)c2nc(N3CCOCC3)[nH]c12` (stereo not given): 13.6%; `Cc1nn(CCO)c2c1C(=O)CCC2`: 5.4%. With `CC(C)CCNc1nc2c(cc1C#N)COC(C)(C)C2`, the activity, negative = inhibition is 4.4%. Next, `CCCCCOc1ccccc1C(=O)NCC(=O)O`: 9.43%; `COCc1[nH]nc2c1C(c1ccccc1OC)C(C#N)=C(N)O2` (stereo not given): -17.1%; `CSc1nnc(C)c(=O)[nH]1`: 14.8%. Take `COCCCn1c2nc3ccccc3nc2c2c(=O)n(CC3CCCO3)cnc21` (stereo not given): the activity, negative = inhibition was -0.209%.

As for `CC1(C(=O)CSc2n[nH]c(-c3ccccc3Cl)n2)CCC(=O)O1` (stereo not given), the activity, negative = inhibition is 0.984%. The result for `CCCC(=O)Nc1sc2c(c1C#N)CCCC2` reads 8.33%. The result for `Cc1nc2ccccc2cc1O` reads 5.42%; that for `Nc1ccc2oc3ncccc3c(=O)c2c1`, -3.84%. Turning to `CCN(CC)CCN1C(=O)C(=O)/C(=C(/O)c2ccc(OC)cc2)C1c1ccco1` (stereo not given), the activity, negative = inhibition is 3.92%.

For the compound `Cc1cc2ccccc2cc(C)c1=O`, the activity, negative = inhibition was -25.4%. With `CCC(=O)Nc1cccc(-c2nnc(SCC(=O)NCc3ccco3)n2C)c1`, the activity, negative = inhibition was -2.86%.

As for `Cc1c(C(=O)O)c(=S)sn1CCOc1ccccc1`, the activity, negative = inhibition is 5.37%. In the case of `CCOC(=O)CSc1nc(-c2ccncc2)ccc1C#N`, the activity, negative = inhibition is 3.41%.

Consider `O=C1C2ON(c3ccccc3)C(c3cccnc3)C2C(=O)N1c1ccc(Cl)c(Cl)c1` (stereo not given), for which the activity, negative = inhibition was -9.39%. The result for `c1ccc(SCc2nc3ccccc3[nH]2)nc1` reads 8.86%; that for `Cc1cc(C)nc(NC2=NCC(=O)N2c2ccccc2)n1`, 9%; that for `Cc1ccccc1COc1ccc(/C(O)=C2/C(=O)C(=O)N(CCCn3ccnc3)C2c2ccco2)cc1` (stereo not given), 3.48%. The result for `CC1(C)Cc2c(c(-c3ccccc3)nc3[nH][nH]c(=O)c23)CO1` reads 12.3%; that for `CCn1cc(C(=O)NCC2CCCO2)c(=O)c2cc(F)c(N3CCN(C)CC3)cc21` (stereo not given), -0.513%; that for `O=C(c1ccccc1)c1cc(-c2ccccc2)on1`, -7.84%.

With `COc1ccc(C2NC3=C(CCC3)C3(C#N)C(OC)(OC)N=C(N)C23C#N)cc1` (stereo not given), the activity, negative = inhibition is -5.86%.

Turning to `OCCNC1=NCCN1`, the activity, negative = inhibition is 1.85%. The result for `COC(=O)c1ccc(C2/C(=C(/O)c3ccc(OC)cc3)C(=O)C(=O)N2Cc2ccco2)cc1` (stereo not given) reads -22.4%; that for `Cc1cc(C)n2c3c(c(C#N)c2n1)CC(C)(C)OC3`, -0.114%; that for `CCOC(=O)C(NC=O)(NC(C)(C)C)C(=O)OCC`, 24.2%. The result for `Cc1cc(=O)oc(C)c1C(=O)N1CCN(Cc2ccc3c(c2)OCO3)CC1` reads 5.97%; that for `C=CCOc1ccc(/C(O)=C2/C(=O)C(=O)N(CCCN3CCOCC3)C2c2ccc(OC)cc2)cc1` (stereo not given), -4.29%.

On to `C=COC(=O)CSc1nc(-c2cccs2)ccc1C#N`, for which the activity, negative = inhibition is 12.2%.

As to `CN1CCN(Cc2c(O)ccc3c(-c4ccccc4)cc(=O)oc23)CC1`, the activity, negative = inhibition is -7.33%. As for `COc1ccc(OC)c(C2/C(=C(\O)c3ccc(OC)c(Cl)c3)C(=O)C(=O)N2CCN(C)C)c1` (stereo not given), the activity, negative = inhibition is -6.77%.

Turning to `CCc1[nH]c(=O)c(C#N)c2c1CCCC2`, the activity, negative = inhibition is 4.68%.
